CHT allo act – CHT positive allosteric modulators, primary screen, cell-based, membrane potential dye, choline EC20 | AID 488977, 2010 | CHT-expressing cells; hits give high values; LV-AA mutant CHT in HEK293 cells | B-score at 10 µM | 0.49% of 310,000 active | High affinity choline transporter 1 (Homo sapiens), Q9GZV3;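 active means initial fluorescence not abnormally high and integrated response B-score, plate-corrected, over 3 SD above library mean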
Target sequence (Q9GZV3 whole entry, looked up): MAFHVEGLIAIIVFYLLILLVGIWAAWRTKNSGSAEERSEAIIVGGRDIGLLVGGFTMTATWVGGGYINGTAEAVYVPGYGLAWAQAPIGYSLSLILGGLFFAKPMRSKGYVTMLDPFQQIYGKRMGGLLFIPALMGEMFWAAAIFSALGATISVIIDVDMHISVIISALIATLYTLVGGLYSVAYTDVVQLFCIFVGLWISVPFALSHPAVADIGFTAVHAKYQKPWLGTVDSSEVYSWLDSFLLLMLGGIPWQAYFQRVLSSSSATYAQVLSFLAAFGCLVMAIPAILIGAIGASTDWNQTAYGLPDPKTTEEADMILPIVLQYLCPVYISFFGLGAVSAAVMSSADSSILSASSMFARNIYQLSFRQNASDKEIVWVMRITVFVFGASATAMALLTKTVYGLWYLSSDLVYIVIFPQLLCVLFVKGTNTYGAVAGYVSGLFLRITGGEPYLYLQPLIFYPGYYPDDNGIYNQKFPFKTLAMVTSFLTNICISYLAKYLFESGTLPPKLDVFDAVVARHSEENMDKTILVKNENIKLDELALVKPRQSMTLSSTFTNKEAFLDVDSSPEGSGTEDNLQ
MIN6 prolif – inducers of MIN6 beta-cell proliferation, primary screen, ATP luminescence, uHTS; MIN6 cells proliferation, ATPlite luminescence, 48 h; cells starved in 0.2% serum; 100% = growth in 10% serum; AID 2380, 2010; proliferation, % at 10 µM; 0.29% of 330,000 active;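 active means compounds whose signal lies at least 3.5 SD above the mean of all wells on their plate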
CHT block – inhibitors of human choline transporter CHT. B-score at 10 µM. High affinity choline transporter 1 (Homo sapiens), Q9GZV3. CHT-expressing cells, membrane potential dye, choline response; hits give low values. AID 488975, 2010. 0.86% of 310,000 active;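 active means B-score over 3 SD under the library average, and starting fluorescence ratio not unusually high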;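 further: choline stimulus applied at its EC90 after an EC20 pre-addition; B-score computed on integrated fluorescence ratio after choline addition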
H9c2 TAG inh – inhibitors of triacylglycerol accumulation, primary screen, cell-based, uHTS, fluorescence, H9c2; 0.66% of 230,000 active; AID 651582, 2012; inhibition, % at 12.5 µM; H9c2 cells, Nile Red lipid (TAG) fluorescence; cells loaded with 200 µM oleic acid;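 active means pattern-corrected inhibition of lipid staining of at least 50% with the nuclear-stain viability signal not falling by more than 50%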
CHT act confirm – CHT activators, confirmation, cell-based, membrane potential dye, duplicate | CHT-expressing cells, membrane potential dye fluorescence (FDSS); % of choline EC20–EC90 response window; HEK293 expressing CHT LV-AA mutant; choline added at its EC20 | 91% of 2,500 active | activation, % at 10 µM | shares compounds with CHT allo act;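 active means primary screen active, with duplicate mean activation above negative control mean plus 3 SD, cut at about 11% in these data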
HEK293 MP dye – membrane potential response in parental HEK293 cells, counter-screen for CHT activator project, cell-based, membrane potential dye; shares compounds with CHT allo act; membrane potential dye fluorescence (FDSS); measured after EC20 choline addition; ratio readout change at 10 µM, hits read low; 62% of 2,500 active;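 active means duplicate-averaged ratio beyond 3 SD from buffer wells, up or down, though filed actives are nearly all decreases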
Numbers stand for hits; - = inactive; . = no result shown. Rows were chosen to be rich in hits. Some 1.7% of all compounds tested hit in one or more screens of this group.

SMILES	CHT allo act	MIN6 prolif	CHT block	H9c2 TAG inh	CHT act confirm	HEK293 MP dye
Cc1cc(NC(=O)CCC(=O)N(Cc2ccco2)C(C)(C)C(=O)NC2CCCCC2)no1	-	-	-	-	.	.
CC1COC(Cn2c3ccccc3c3ccccc32)O1 (centres undefined)	-	-	-	-	.	.
Oc1ccc(Nc2nc(-c3ccc4ccccc4c3)cs2)cc1	-	-	-	.	.	.
O=c1[nH]cc(C(F)(F)F)cc1NS(=O)(=O)c1ccccc1[N+](=O)[O-]	-	-	-	-	.	.
OCCN1CCN(CCCN2c3ccccc3Sc3ccc(Cl)cc32)CC1	-	-	-	-	.	.
CC(=O)Oc1ccccc1/C=C/c1ccc2ccccc2[n+]1C	6.85	-	-	.	47.7	-41.9
COc1ccc(-c2nnc(SCc3csc(N)n3)n2C)cc1	-	-	-	.	.	.
Cc1cc(C)n2nc3nc4c(cc3c2n1)CCCC4	7	-	-	.	41	-47
N#Cc1nc(COc2ccccc2)oc1N1CCN(Cc2ccccc2)CC1	10	-	-	-	36	-
O=C1C(=O)N(CC2CCCO2)C(c2ccccc2[N+](=O)[O-])/C1=C(/O)c1ccccc1 (centres undefined)	-	-	-	-	.	.
CCOC(=O)C1CCN(C(=O)c2cc3cc(C)ccc3[nH]2)CC1	-	-	-	.	.	.
CCCn1c2c(c(=N)c3c1CCC3)CCCC2	7.9	-	-	-	50	-72
COC(=O)/C(C#N)=C/c1c(N2CCN(C)CC2)nc2ccccn2c1=O	7.3	-	-	.	48	-56
O=C(CSc1ccc(-c2cccc([N+](=O)[O-])c2)nn1)N1CCCCCC1	-	-	-	-	.	.
COC(=O)C1=C(C)N(Cc2ccccc2)C(=NCC(C)C)N[C@H]1c1ccccc1	-	-	-	.	35	-
CN1CCN(c2nc3ccccn3c(=O)c2C=C(C#N)C#N)CC1	-	-	-	.	50	-49
CCOC(=O)C[C@H]1c2cc(C(F)(F)F)ccc2S(=O)(=O)N1Cc1ccccc1	-	-	-	-	-	-
Nc1sc(-c2ccccc2)n[n+]1Cc1cccc2cccnc12	7.8	-	-	-	12	-
CCCc1cc(=O)oc2cc(OCC(=O)NCCCN3CCOCC3)ccc12	-	-	-	.	37	-35
COc1cc2c(cc1OC)C(c1cccc([N+](=O)[O-])c1)N(C(=O)c1ccc(F)cc1)CC2 (centres undefined)	7.1	-	-	.	46	-
CC(C)N(Cc1cn[nH]c1-c1ccc(-c2ccccc2)cc1)Cc1nccn1C	-	-	-	-	.	.
CCOc1ccccc1NC(=O)CCCn1cc([N+](=O)[O-])cn1	-	-	-	-	.	.
COc1ccc(C(=O)C(C)[n+]2ccc(C)c3ccccc32)cc1[N+](=O)[O-] (centres undefined)	6.5	-	-	.	43	-40
CC(C)N1CCc2c(sc(NC(=O)CCS(=O)(=O)c3ccccc3)c2C#N)C1	-	-	-	-	.	.
CCn1c(/C=C/Nc2ccccc2)[n+](CC)c2cc(Cl)c(Cl)cc21	7	-	-	.	33	-37
SMILES	CHT allo act	MIN6 prolif	CHT block	H9c2 TAG inh	CHT act confirm	HEK293 MP dye
O=[N+]([O-])c1ccc(OC(F)F)c(/C=N/n2cnnc2)c1	-	-	-	-	21	-24
CCN1CCN(c2nc(-c3cccs3)nc3ccccc23)CC1	7.1	-	-	.	43	-40
CC(C)=CCc1cc(-c2oc3cc(O)cc(O)c3c(=O)c2O)ccc1O	-	-	-	.	.	.
COc1ccc(CCNC(=O)C2CCN(Cc3nc(-c4cccc(Cl)c4)oc3C)CC2)cc1OC	-	-	-	-	30	-36
Cc1cccn2c(Nc3ccccc3)c(-c3ccccn3)nc12	-	-	-	-	41	-25
CCn1c2ccccc2c2cc([N+](=O)[O-])ccc21	-	-	-	-	.	.
Nc1c(C(=O)CSc2nc3ccccc3o2)c(=O)[nH]c(=O)n1C1CC1	.	-	.	-	.	.
CC(=O)Nc1cccc(-c2cn3ccc(C)cc3n2)c1	-	-	-	.	.	.
CC(C)c1ccc(N2C(=NC(=O)C3CCCO3)SC3CS(=O)(=O)CC32)cc1 (centres undefined)	-	-	-	.	.	.
CC1=Nc2cccc3cccc(c23)N1	-	-	-	-	33	-39
O=C(Nc1cccc(-c2cn3ccccc3n2)c1)C1CC1	-	-	-	.	.	.
Oc1ccccc1CNc1cccc2cccnc12	-	-	-	-	.	.
CCN1CCN(c2cc(C)c3cc(NC(=S)NCc4cccs4)ccc3n2)CC1	-	-	-	-	21	-41
N=c1c2c(n(Cc3ccc(Cl)c(Cl)c3)c3c1CCC3)CCCC2	9.6	-	-	-	78	-39
CCn1c(SCC(=O)N(C)CC(=O)Nc2ccc(OC)cc2)nnc1-c1ccco1	-	-	-	-	.	.
CCN(C(=O)COC(=O)c1cccc(S(=O)(=O)NCc2ccccc2)c1)c1ccccc1	.	-	.	-	.	.
CN(C)CCN(C(=O)c1ccc2ccccc2c1)c1nc2c(F)cccc2s1	-	-	-	.	.	.
Cc1cc(C)n(-c2cccc(F)n2)n1	-	-	-	-	.	.
c1cncc(N=c2scc(-c3cccc4ccccc34)n2CCCn2ccnc2)c1	8.2	-	-	-	-	-
Cc1cccc2nc(-c3cccnc3)c(NCCC(C)C)n12	-	-	-	-	41	-
O=C(c1ccco1)N(CCC(c1ccccc1)c1ccco1)Cc1ccccc1 (centres undefined)	6.4	-	-	-	40	-
CCOc1ccc(S(=O)(=O)NCc2ccco2)c2ccccc12	-	-	-	.	17	-
O=C(CC(=O)c1cccs1)c1ccncc1	.	.	.	-	.	.
CCOCCCn1c(=NC(C)=O)c(C#N)cc2c(=O)n3ccccc3nc21	-	-	-	-	.	.
CCCCCCCn1c2c(c(=N)c3ccccc31)CCC2	17	-	-	-	75	-43
Cc1nn2c3ccccc3n(CCN3CCCCC3)c2nc1=O	7.1	-	-	-	39	-42
Cc1cc(NC(=O)c2cnn3cccnc23)no1	7.66	-	-	.	62.9	-53.9
COc1cccc(NC(=O)CN(C)C(=O)c2ccc(NC(=O)CC3SC(N4CCCC4)=NC3=O)cc2)c1 (centres undefined)	.	.	.	-	.	.

Bioassay records (PubChem BioAssay)
